The source made the active and inactive calls.
Legend:
[1] = binders of probe aFSTL3 on microarray, primary screen, stem cell growth factor project, biochemical, small-molecule microarray, fluorescence 635/667 (AID 1064); settings: higher = more signal;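 note: measures binding of the biotinylated anti-FSTL3 antibody to printed compounds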
[2] = binders from COS7 lysate, DM2A8 probe, primary screen, torsin A project, cell lysate, small-molecule microarray, fluorescence 635/667 (AID 1065); settings: higher = more signal, COS7 lysate expressing mutant human TOR1A
[3] = binders of probe aFGF2 on microarray, primary screen, stem cell growth factor project, biochemical, small-molecule microarray, fluorescence 635/667 (AID 1067); settings: higher = more signal;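 note: measures binding of biotinylated aFGF2 protein to printed compounds on slides; z-score merges feature fluorescence and signal-to-noise across triplicate slides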
[4] = binders of probe aFGF10 on microarray, primary screen, stem cell growth factor project, biochemical, small-molecule microarray, fluorescence 635/667 (AID 1071); settings: higher = more signal;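 note: score merges 667 nm spot intensity and signal to noise from triplicate slides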
[5] = target: Neurogenic locus notch homolog protein 2 (Homo sapiens) (UniProt Q04721); test: Notch2 binders on small-molecule microarrays, primary screen, biochemical, small-molecule microarray, 635 nm fluorescence, stem cell growth factors (AID 1073); settings: Notch2 binding, higher = more signal
Chain of Neurogenic locus notch homolog protein 2 (Homo sapiens) (Q04721 whole entry, looked up, canonical isoform): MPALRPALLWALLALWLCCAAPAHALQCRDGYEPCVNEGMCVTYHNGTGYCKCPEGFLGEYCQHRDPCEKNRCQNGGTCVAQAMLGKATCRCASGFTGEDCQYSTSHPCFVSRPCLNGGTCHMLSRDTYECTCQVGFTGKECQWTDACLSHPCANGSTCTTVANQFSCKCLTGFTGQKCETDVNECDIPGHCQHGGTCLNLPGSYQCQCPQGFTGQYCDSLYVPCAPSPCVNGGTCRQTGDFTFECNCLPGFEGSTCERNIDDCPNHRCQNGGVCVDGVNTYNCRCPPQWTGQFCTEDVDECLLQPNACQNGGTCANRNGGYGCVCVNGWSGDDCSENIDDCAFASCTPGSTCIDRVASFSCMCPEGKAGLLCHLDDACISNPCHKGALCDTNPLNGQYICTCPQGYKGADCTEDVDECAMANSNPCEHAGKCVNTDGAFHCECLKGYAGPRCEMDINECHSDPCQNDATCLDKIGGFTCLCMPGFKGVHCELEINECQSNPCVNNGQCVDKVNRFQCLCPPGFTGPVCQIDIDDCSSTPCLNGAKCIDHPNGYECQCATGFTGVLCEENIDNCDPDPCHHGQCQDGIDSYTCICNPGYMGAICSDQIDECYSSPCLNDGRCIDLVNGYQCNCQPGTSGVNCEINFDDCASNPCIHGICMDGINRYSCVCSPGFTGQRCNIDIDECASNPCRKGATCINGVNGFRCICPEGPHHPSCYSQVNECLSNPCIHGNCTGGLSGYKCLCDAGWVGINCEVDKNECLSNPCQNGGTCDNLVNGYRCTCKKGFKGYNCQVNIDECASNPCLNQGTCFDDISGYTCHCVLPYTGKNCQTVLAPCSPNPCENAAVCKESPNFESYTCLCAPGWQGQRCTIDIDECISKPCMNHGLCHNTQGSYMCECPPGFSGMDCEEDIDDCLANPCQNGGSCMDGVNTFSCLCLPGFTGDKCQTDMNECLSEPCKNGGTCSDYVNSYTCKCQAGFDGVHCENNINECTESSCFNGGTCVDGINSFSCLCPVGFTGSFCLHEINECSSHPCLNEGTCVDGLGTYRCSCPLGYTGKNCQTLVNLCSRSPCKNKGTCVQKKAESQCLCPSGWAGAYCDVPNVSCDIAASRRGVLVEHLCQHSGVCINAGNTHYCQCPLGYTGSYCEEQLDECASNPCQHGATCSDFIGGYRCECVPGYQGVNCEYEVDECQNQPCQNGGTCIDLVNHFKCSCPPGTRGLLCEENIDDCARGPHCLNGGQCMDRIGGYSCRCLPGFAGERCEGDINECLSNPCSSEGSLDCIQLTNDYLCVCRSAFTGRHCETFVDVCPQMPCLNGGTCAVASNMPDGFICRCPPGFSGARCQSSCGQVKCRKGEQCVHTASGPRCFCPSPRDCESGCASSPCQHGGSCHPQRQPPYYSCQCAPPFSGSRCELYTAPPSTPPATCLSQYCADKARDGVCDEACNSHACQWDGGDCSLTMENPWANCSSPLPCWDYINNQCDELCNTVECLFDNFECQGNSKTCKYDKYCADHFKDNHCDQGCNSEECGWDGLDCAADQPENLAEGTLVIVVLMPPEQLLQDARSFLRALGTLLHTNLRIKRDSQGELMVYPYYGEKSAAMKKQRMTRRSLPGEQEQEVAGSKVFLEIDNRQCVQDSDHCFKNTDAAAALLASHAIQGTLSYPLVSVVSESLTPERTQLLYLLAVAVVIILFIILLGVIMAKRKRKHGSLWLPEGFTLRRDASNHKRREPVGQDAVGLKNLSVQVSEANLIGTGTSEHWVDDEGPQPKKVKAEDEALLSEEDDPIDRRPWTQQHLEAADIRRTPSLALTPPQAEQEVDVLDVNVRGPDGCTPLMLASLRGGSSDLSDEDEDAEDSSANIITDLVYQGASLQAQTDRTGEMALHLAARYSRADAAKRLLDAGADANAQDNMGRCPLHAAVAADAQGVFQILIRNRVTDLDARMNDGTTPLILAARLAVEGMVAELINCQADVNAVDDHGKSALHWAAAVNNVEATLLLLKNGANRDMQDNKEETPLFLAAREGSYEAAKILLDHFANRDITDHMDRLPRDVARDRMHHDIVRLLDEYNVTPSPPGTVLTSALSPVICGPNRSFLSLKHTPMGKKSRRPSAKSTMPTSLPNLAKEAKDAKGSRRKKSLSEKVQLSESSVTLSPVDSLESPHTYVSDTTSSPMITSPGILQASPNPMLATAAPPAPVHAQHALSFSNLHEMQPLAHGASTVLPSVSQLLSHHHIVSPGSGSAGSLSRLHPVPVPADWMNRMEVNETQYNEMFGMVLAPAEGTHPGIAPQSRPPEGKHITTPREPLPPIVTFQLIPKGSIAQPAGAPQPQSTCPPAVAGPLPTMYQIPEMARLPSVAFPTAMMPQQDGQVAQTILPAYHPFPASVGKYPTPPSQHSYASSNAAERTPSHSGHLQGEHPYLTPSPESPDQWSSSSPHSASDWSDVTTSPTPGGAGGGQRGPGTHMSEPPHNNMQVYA

[6] = target: Pro-neuregulin-1, membrane-bound isoform (Homo sapiens) (UniProt Q02297); test: NRG1 binders on small-molecule microarrays, primary screen, psychiatric disease protein project, biochemical, small-molecule microarray, fluorescence 635/667 (AID 1075); settings: NRG1 binding, 635 nm fluorescence, higher = more signal;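 note: score combines 667 nm spot fluorescence with signal to noise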
Chain of Pro-neuregulin-1, membrane-bound isoform (Homo sapiens) (Q02297 whole entry, looked up, the tested form may be a part, canonical isoform): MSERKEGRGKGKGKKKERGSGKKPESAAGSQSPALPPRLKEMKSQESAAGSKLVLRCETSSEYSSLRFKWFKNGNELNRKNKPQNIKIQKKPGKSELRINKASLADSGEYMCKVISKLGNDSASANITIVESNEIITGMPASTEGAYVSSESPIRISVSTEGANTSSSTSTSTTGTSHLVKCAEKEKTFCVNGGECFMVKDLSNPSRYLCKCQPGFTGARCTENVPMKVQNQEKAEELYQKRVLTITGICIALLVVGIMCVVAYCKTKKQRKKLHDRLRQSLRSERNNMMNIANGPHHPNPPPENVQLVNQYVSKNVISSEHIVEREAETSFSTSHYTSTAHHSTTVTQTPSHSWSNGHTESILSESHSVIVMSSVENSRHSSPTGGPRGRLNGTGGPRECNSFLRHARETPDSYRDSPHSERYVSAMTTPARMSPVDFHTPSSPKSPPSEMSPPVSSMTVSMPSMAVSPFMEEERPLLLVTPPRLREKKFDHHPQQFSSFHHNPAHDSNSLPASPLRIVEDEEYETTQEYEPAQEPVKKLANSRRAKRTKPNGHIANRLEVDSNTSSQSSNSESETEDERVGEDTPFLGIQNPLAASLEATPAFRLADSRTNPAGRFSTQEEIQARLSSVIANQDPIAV

[7] = tested on: Neuregulin-1 EGF-like domain; test: binders of neuregulin-1 EGF-like domain, primary screen, biochemical, small-molecule microarray, 635 nm fluorescence (AID 1081); settings: small-molecule microarray binding, higher = more signal;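 note: binding of the protein to compounds printed on small-molecule microarray slides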
[8] = FRG1 promoter luciferase signal modulators, primary screen, FRG1 inhibition for FSHD, cell-based, C2C12 myotubes, firefly/Renilla luciferase, luminescence (AID 1084); settings: higher = more signal, called active from +8 up or from −8 down
[9] = binders of probe aFST on microarray, primary screen, stem cell growth factor project, biochemical, small-molecule microarray, fluorescence 635/667 (AID 1086); settings: higher = more signal;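 note: score merges 667 nm fluorescence with signal-to-noise of each printed compound spot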
[10] = binders of probe aHhip on microarray, primary screen, stem cell growth factor project, biochemical, small-molecule microarray, fluorescence 635/667 (AID 1087); settings: higher = more signal;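 note: score merges spot fluorescence at 667nm with spot signal to noise ratio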
[11] = tested on: PRMT1 (protein arginine N-methyltransferase 1); test: PRMT1 binders on small-molecule microarrays, primary screen, biochemical, small-molecule microarray, 635 nm fluorescence (AID 1088); settings: small-molecule microarray binding, higher = more signal;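 note: binding of Prmt1 protein to compounds spotted on small-molecule microarray slides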
[12] = yeast growth modulation, basal conditions, primary screen, YJM789 clinical isolate, OD600, 24 h (AID 1089);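 note: growth of clinical yeast isolate S. cerevisiae YJM 789 seeded 1000 cells per well; test concentration not given here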; settings: S. cerevisiae YJM789 growth, higher = more signal, called active from +8 up or from −8 down
[13] = fission yeast growth modulation, primary screen, strain 972, OD600, 24 h, no modulator (AID 1090);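 note: basal condition with compound alone and no growth modifier present; test concentration not given here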; settings: S. pombe 972 growth, higher = more signal, called active from +8 up or from −8 down
[14] = S. cerevisiae growth modulation with rapamycin, primary screen, strain BY4716, OD600, 96 h (AID 1091); settings: higher = more signal, called active from +8 up or from −8 down; note: test concentration not given here
[15] = target: Torsin-1A-interacting protein 2 (Homo sapiens) (UniProt Q8NFQ8); test: LULL1 binders on small-molecule microarray, primary screen, cell lysate, human LULL1 lysate, 635/667 nm fluorescence (AID 1092); settings: hLULL1 lysate binding, 635 nm fluorescence, higher = more signal;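 note: probe is lysate of COS7 cells overexpressing human LULL1; score merges per-feature 667 nm fluorescence with signal-to-noise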
Chain of Torsin-1A-interacting protein 2 (Homo sapiens) (Q8NFQ8 whole entry, looked up): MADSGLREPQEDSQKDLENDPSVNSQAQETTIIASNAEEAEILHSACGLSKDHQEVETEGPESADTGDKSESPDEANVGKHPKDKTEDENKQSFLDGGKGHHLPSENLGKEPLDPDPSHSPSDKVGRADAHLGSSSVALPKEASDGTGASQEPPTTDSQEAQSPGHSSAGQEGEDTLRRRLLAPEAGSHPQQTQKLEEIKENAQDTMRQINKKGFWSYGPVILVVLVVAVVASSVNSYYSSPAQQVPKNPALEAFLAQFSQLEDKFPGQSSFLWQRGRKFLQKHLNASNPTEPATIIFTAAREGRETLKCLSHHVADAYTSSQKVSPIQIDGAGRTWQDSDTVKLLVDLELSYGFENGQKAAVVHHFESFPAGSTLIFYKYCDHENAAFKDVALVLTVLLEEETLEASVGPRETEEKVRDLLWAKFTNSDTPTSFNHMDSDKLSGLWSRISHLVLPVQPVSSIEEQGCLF

[16] = E. coli growth modulation, two-sided OD650, primary screen, E. coli filamentation project, strain DRC41, 24 h (AID 1093); settings: OD650, 24 h, higher = more signal, called active from +8 up or from −8 down;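 note: MC1000 strain lacking acrAB efflux and sulA so SOS filamentation is blocked; test concentration not given here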
[17] = small-molecule microarray binders of probe aLefty2, primary screen, biochemical, biotinylated probe, 635/667 nm fluorescence (AID 1094); settings: higher = more signal;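 note: score merges spot fluorescence near 667 nm with spot signal-to-noise ratio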
[18] = tested on: Noggin (protein binding on small-molecule microarray); test: Noggin binders on small-molecule microarray, primary screen, biochemical, 635/667 nm fluorescence (AID 1095); settings: 635 nm fluorescence, higher = more signal;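 note: score merges 667 nm feature fluorescence with signal to noise over triplicate slides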
[19] = target: Neurogenic locus notch homolog protein 3 (Homo sapiens) (UniProt Q9UM47); test: NOTCH3 binders on small-molecule microarray, primary screen, biochemical, 635/667 nm fluorescence (AID 1096); settings: NOTCH3 binding, 635 nm fluorescence, higher = more signal
[20] = small-molecule microarray binders of probe aEGFR, primary screen, biochemical, biotinylated probe, 635/667 nm fluorescence (AID 1097); settings: higher = more signal;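 note: probe is a biotinylated anti-EGFR antibody binding compounds printed on slides; score combines fluorescence near 667 nm and signal to noise of each spot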

Structure (SMILES): COC(=O)[C@@]1(Cc2ccccc2CN=[N+]=[N-])N=C(c2ccc(OCCCO)cc2)O[C@H]1c1ccccc1CN=[N+]=[N-]
- composite z-score [1]: 0.629
- composite z-score [2]: -0.43
- composite z-score [3]: -0.0457
- composite z-score [4]: 0.0746
- composite z-score [5]: -0.733
- composite z-score [6]: 0.846
- composite z-score [7]: 1.22
- z-score [8]: -1.23 (inactive)
- composite z-score [9]: -0.574
- composite z-score [10]: -0.226
- composite z-score [11]: 0.812
- z-score [12]: 0.84 (inactive)
- z-score [13]: 1.96 (inactive)
- z-score [14]: 35.5 (active)
- composite z-score [15]: 1.3
- z-score [16]: 0.478 (inactive)
- composite z-score [17]: -0.0458
- composite z-score [18]: -0.56
- composite z-score [19]: -0.498
- composite z-score [20]: -0.21

Structure (SMILES): COc1cc(CO)cc(I)c1O[C@H]1C=C(C(=O)NCCO)C[C@@H](NCC2CCCCC2)[C@@H]1O
- composite z-score [1]: -0.149
- composite z-score [2]: -0.422
- composite z-score [3]: -0.0506
- composite z-score [4]: 0.542
- composite z-score [5]: 0.481
- composite z-score [6]: 0.579
- composite z-score [7]: 0.652
- z-score [8]: -1.14 (inactive)
- composite z-score [9]: 0.638
- composite z-score [10]: 0.0505
- composite z-score [11]: 0.332
- z-score [12]: -1.94 (inactive)
- z-score [13]: -0.883 (inactive)
- z-score [14]: -0.999 (inactive)
- composite z-score [15]: 2.65
- z-score [16]: 1.69 (inactive)
- composite z-score [17]: -0.0719
- composite z-score [18]: 0.323
- composite z-score [19]: 0.793
- composite z-score [20]: -0.067

Structure (SMILES): C=CCC(OC(C)=O)[C@@H]1[C@@H](N(Cc2cc3ccccc3o2)C(=O)c2ccc(-c3ccccc3)cc2)c2cc(OCCCO)ccc2N1C(=O)Cc1ccc(OC)cc1 (stereo not given in full)
- composite z-score [1]: -0.0413
- composite z-score [2]: -0.183
- composite z-score [3]: -0.0002
- composite z-score [4]: 0.248
- composite z-score [5]: 0.0777
- composite z-score [6]: 0.0526
- composite z-score [7]: -0.353
- z-score [8]: -0.802 (inactive)
- composite z-score [9]: 0.331
- composite z-score [10]: -0.189
- composite z-score [11]: -0.826
- z-score [12]: 0.21 (inactive)
- z-score [13]: 0.443 (inactive)
- z-score [14]: 0.945 (inactive)
- composite z-score [15]: -0.299
- z-score [16]: -1.02 (inactive)
- composite z-score [17]: -0.0766
- composite z-score [18]: 0.18
- composite z-score [19]: -0.364
- composite z-score [20]: -0.0353

Structure (SMILES): CN(C)CCCC[C@@H]1NC(=O)[C@@H]2C[C@H](C(=O)O)[C@H](c3cccc(OCCO)c3)N2C1=O
- composite z-score [1]: 0.119
- composite z-score [2]: -0.326
- composite z-score [3]: -0.186
- composite z-score [4]: -0.392
- composite z-score [5]: -0.561
- composite z-score [6]: -0.579
- composite z-score [7]: -0.106
- z-score [8]: 1.3 (inactive)
- composite z-score [9]: -0.124
- composite z-score [10]: -0.175
- composite z-score [11]: 0.212
- z-score [12]: 0.15 (inactive)
- z-score [13]: -0.595 (inactive)
- z-score [14]: -0.273 (inactive)
- composite z-score [15]: 1.31
- z-score [16]: 0.802 (inactive)
- composite z-score [17]: -0.036
- composite z-score [18]: -0.0355
- composite z-score [19]: -0.0905
- composite z-score [20]: -0.203

Structure (SMILES): COCCOC(=O)N1C(=O)[C@@]2(c3cc(C#CCNC(N)=O)ccc31)[C@H](c1ccc(OCCO)cc1)N1[C@H](c3ccccc3)[C@H](c3ccccc3)OC(=O)[C@H]1[C@@H]2C(N)=O
- composite z-score [1]: 0.423
- composite z-score [2]: 0.278
- composite z-score [3]: 0.0541
- composite z-score [4]: 0.913
- composite z-score [5]: 1.49
- composite z-score [6]: 0.897
- composite z-score [7]: 0.809
- z-score [8]: 0.47 (inactive)
- composite z-score [9]: 0.715
- composite z-score [10]: 0.351
- composite z-score [11]: 0.981
- z-score [12]: 2.18 (inactive)
- z-score [13]: 1.16 (inactive)
- z-score [14]: 2.29 (inactive)
- composite z-score [15]: 1.92
- z-score [16]: 1.11 (inactive)
- composite z-score [17]: 0.221
- composite z-score [18]: 0.228
- composite z-score [19]: 0.542
- composite z-score [20]: 0.387

Structure (SMILES): CCOC(=O)C[C@H]1[C@H](OC(=O)c2ccc(C(=O)c3ccccc3)cc2)[C@@H](NC(=O)CC(C)C)c2cc(OCCCO)ccc2N1C(=O)Cc1ccc(OC)cc1
- composite z-score [1]: 0.134
- composite z-score [2]: 0.819
- composite z-score [3]: -0.105
- composite z-score [4]: 0.209
- composite z-score [5]: 0.342
- composite z-score [6]: 0.517
- composite z-score [7]: 0.2
- z-score [8]: -1.69 (inactive)
- composite z-score [9]: 0.51
- composite z-score [10]: -0.0074
- composite z-score [11]: 0.451
- z-score [12]: 0.247 (inactive)
- z-score [13]: 0.22 (inactive)
- z-score [14]: 0.265 (inactive)
- composite z-score [15]: 0.663
- z-score [16]: -0.113 (inactive)
- composite z-score [17]: 0.0351
- composite z-score [18]: -0.114
- composite z-score [19]: 0.477
- composite z-score [20]: -0.0585

Structure (SMILES): C=C[C@H](C)[C@H](OC(=O)Nc1ccc(OC)cc1)c1ccc(OCCO)cc1
- composite z-score [1]: 0.284
- composite z-score [2]: -0.294
- composite z-score [3]: -0.181
- composite z-score [4]: -1.65
- composite z-score [5]: -1.34
- composite z-score [6]: -0.154
- composite z-score [7]: 0.834
- z-score [8]: 3.14 (inactive)
- composite z-score [9]: -0.635
- composite z-score [10]: -0.0173
- composite z-score [11]: -0.173
- z-score [12]: 0.164 (inactive)
- z-score [13]: -2.2 (inactive)
- z-score [14]: -1.43 (inactive)
- composite z-score [15]: 0.038
- z-score [16]: 2.01 (inactive)
- composite z-score [17]: -0.129
- composite z-score [18]: -1.14
- composite z-score [19]: -0.36
- composite z-score [20]: -0.216

Structure (SMILES): C=CCC(OC(C)=O)[C@@H]1[C@@H](N(Cc2cccc3ccccc23)C(=O)c2cccc3ccccc23)c2cc(OCCCO)ccc2N1C(=O)c1ccc2ccccc2c1 (stereo not given in full)
- composite z-score [1]: -0.232
- composite z-score [2]: -0.124
- composite z-score [3]: 0.365
- composite z-score [4]: 0.0197
- composite z-score [5]: -0.833
- composite z-score [6]: -0.247
- composite z-score [7]: -0.313
- z-score [8]: -2.36 (inactive)
- composite z-score [9]: 0.268
- composite z-score [10]: -0.132
- composite z-score [11]: 0.692
- z-score [12]: -0.55 (inactive)
- z-score [13]: 0.672 (inactive)
- z-score [14]: -1.35 (inactive)
- composite z-score [15]: 1.65
- z-score [16]: 0.195 (inactive)
- composite z-score [17]: -0.156
- composite z-score [18]: 0.345
- composite z-score [19]: -0.0325
- composite z-score [20]: -0.0967

Structure (SMILES): COc1cc2c(cc1O)C(c1ccc(CN3CCCC3)cc1)N(C)CC2 (stereo not given)
- composite z-score [1]: -1.13
- composite z-score [2]: -0.77
- composite z-score [3]: -0.148
- composite z-score [4]: 0.0711
- composite z-score [5]: -0.101
- composite z-score [6]: 2.19
- composite z-score [7]: 1.07
- z-score [8]: -0.426 (inactive)
- composite z-score [9]: -0.382
- composite z-score [10]: -0.81
- composite z-score [11]: -1.16
- z-score [12]: 0.526 (inactive)
- z-score [13]: -0.262 (inactive)
- z-score [14]: 0.539 (inactive)
- composite z-score [15]: 0.54
- z-score [16]: 0.774 (inactive)
- composite z-score [17]: -0.316
- composite z-score [18]: -0.814
- composite z-score [19]: -0.579
- composite z-score [20]: -0.191

Structure (SMILES): O=C1OCC=C[C@H]2OC34C=CCN(c5ccc6ccccc6c5)C(=O)[C@H]3N(CCCCCO)C(=O)[C@@H]4[C@@H]12 (stereo not given in full)
- composite z-score [1]: 1.43
- composite z-score [2]: -0.964
- composite z-score [3]: -0.0407
- composite z-score [4]: -0.61
- composite z-score [5]: -0.994
- composite z-score [6]: 2.26
- composite z-score [7]: 1.39
- z-score [8]: -0.139 (inactive)
- composite z-score [9]: -0.356
- composite z-score [10]: -0.338
- composite z-score [11]: -0.6
- z-score [12]: -0.594 (inactive)
- z-score [13]: -0.955 (inactive)
- z-score [14]: -0.515 (inactive)
- composite z-score [15]: 3.68
- z-score [16]: 0.198 (inactive)
- composite z-score [17]: 0.306
- composite z-score [18]: -1.65
- composite z-score [19]: -1.04
- composite z-score [20]: -0.177
